Screens (PubChem BioAssay)
An excerpt weighted towards active compounds, which were near 4.7% of everything screened.
3CLpro inhibitor – SARS-CoV 3CLpro protease inhibition | 0.14% of 290,000 active | P0C6X7 | recombinant SARS-CoV 3CLpro, quenched FRET peptide cleavage | inhibition, % at 6 µM; in the data active = inhibition above about 12%
VHR inh abs – blocks human VHR1 dual specificity phosphatase | P51452 | inhibition, % at 13.3 µM | recombinant VHR phosphatase, pNPP absorbance | 0.52% of 290,000 active; in the data active = inhibition above about 50%
Target sequence (P51452 whole entry, looked up): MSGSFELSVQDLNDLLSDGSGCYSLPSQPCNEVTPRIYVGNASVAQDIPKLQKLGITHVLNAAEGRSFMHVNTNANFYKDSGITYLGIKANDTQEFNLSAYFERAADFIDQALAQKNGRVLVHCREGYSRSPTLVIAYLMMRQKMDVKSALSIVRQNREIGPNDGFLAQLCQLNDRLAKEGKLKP
RecA splice inh – blocks M. tuberculosis RecA intein splicing; cell-free RecA intein splicing, fluorescence; inhibition, % (no concentration beside the values); 0.75% of 290,000 active; AID 2221; in the data active = inhibition above about 30%
GDH-TPI counter – GDH-TPI coupled enzyme inhibition counter-screen. GDH-TPI coupled enzyme counterscreen, NADH absorbance. inhibition, % at 4.8 µM. 1.2% of 360,000 active. AID 588335
CCHF vOTU inh-1 – blocks the CCHF virus ovarian tumor domain protease; CCHFV vOTU protease, Pep-AMC fluorescence; inhibition, % at 11.5 µM; 0.55% of 370,000 active; AID 651958
FBA Mtb inh – inhibits M. tuberculosis FBA enzyme | inhibition, % at 1 µM | 2.3% of 360,000 active | purified M. tuberculosis FBA, fluorescence read-out | P9WQA3 | AID 588726; in the data active = inhibition above about 27%
Target sequence (P9WQA3 whole entry, looked up): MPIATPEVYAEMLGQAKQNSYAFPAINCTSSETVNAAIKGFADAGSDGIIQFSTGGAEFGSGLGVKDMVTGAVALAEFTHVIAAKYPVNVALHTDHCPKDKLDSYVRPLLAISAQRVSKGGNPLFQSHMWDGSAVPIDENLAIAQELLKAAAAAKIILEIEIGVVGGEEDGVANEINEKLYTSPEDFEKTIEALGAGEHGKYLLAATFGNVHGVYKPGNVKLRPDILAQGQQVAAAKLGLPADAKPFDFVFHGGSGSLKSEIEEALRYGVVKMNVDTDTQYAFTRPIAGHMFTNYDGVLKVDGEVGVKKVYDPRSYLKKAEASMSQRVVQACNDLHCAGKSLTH
CCHF vOTU inh-2 – confirmation of CCHF virus vOTU protease inhibitors | shares compounds with CCHF vOTU inh-1 | inhibition, % at 11.5 µM | AID 686976 | Recombinant CCHFV vOTU, Pep-AMC fluorescence | 17% of 1,900 active
Large screens that a line does not name were inactive (follow-up assays come after a bar, where shown). Cut-off read from the data, not from the text of the source, unless noted: active = inhibition above about 30%; inactive = the rest.

CN(C)c1ccc(/C=C(/C#N)C(=O)NCc2ccccc2)o1	CCHF vOTU inh-1 32 | CCHF vOTU inh-2 inactive
CC(=O)NCC(=O)OC(C)C(=O)Nc1ccc(C(C)=O)cc1 (configuration not stated)	CCHF vOTU inh-1 38 | CCHF vOTU inh-2 inactive
O=C(Nc1nnc(-c2ccc(F)cc2)s1)c1ccco1	none
Cc1ccc(C2(c3ccc(C)cc3)CC2C(=O)Nc2ccc([N+](=O)[O-])cc2O)cc1 (configuration not stated)	CCHF vOTU inh-1 34 | CCHF vOTU inh-2 inactive
C=CCOC(=O)c1cc(-c2ccc(/C=C3\C(=O)NC(=O)C(C#N)=C3C)o2)ccc1Cl	GDH-TPI counter 34, CCHF vOTU inh-1 33 (no result: RecA splice inh) | CCHF vOTU inh-2 inactive
O=C(NCc1nnc(SCc2ccc(F)cc2)n1-c1ccc(F)cc1)C12CC3CC(CC(C3)C1)C2	CCHF vOTU inh-1 34 | CCHF vOTU inh-2 inactive
COc1cc(OC)cc(-c2c(C#Cc3ccsc3)c3cc(-c4cnc(OC)nc4)ccc3n2C)c1	none (no result: 3CLpro inhibitor, VHR inh abs, RecA splice inh)
C/C(=N/OC(=O)c1ccc(C)cc1)c1cccs1	none
COc1ccc(/C=N/Nc2cc(N(C)C)nc(N(C)C)n2)cc1	none
CCN(CC)CCN(Cc1cc2cc3c(cc2[nH]c1=O)OCCO3)C(=O)NC1CCCCC1	none
Nn1c(SCC(=O)Nc2cc(C(F)(F)F)ccc2Cl)nnc1-c1n[nH]c2c1CCC2	none (no result: 3CLpro inhibitor, VHR inh abs, RecA splice inh, GDH-TPI counter, FBA Mtb inh)
Cc1cccc(Nc2nc(N)c([N+](=O)[O-])c(N3CCCC(C)C3)n2)c1 (configuration not stated)	CCHF vOTU inh-1 31 | CCHF vOTU inh-2 inactive
O=c1[nH]c(=S)[nH]c2c1C(c1cccc(C(F)(F)F)c1)OC(CCc1ccccc1)C2 (configuration not stated)	CCHF vOTU inh-1 42 (no result: 3CLpro inhibitor, VHR inh abs, RecA splice inh, GDH-TPI counter, FBA Mtb inh) | CCHF vOTU inh-2 inactive
COC(=O)[C@]12C[C@H](CC(=O)NCCC(C)C)C(=O)N(Cc3ccc4c(c3)OCO4)C1=C[C@H](C(C)(C)C)O[C@@H]2C	CCHF vOTU inh-1 32 (no result: 3CLpro inhibitor, VHR inh abs, RecA splice inh, GDH-TPI counter, FBA Mtb inh) | CCHF vOTU inh-2 inactive
COc1ccccc1C(=O)N1CCN(C(=O)[C@@H](Cc2ccccc2)NC(=O)[C@H]2O[C@@H](n3ccc(=O)[nH]c3=O)[C@H](O)[C@@H]2O)CC1	none (no result: 3CLpro inhibitor, VHR inh abs, RecA splice inh, GDH-TPI counter, FBA Mtb inh)
COc1cc(C(=O)O[C@H]2CC(C)=CC[C@@]3(C)CC[C@@](O)(C(C)C)[C@H]23)ccc1O	CCHF vOTU inh-1 38 | CCHF vOTU inh-2 inactive
CCC(=O)NC1=C(Cl)C(=O)C(NC(=O)CC)=C(Cl)C1=O	CCHF vOTU inh-1 97 (no result: RecA splice inh) | CCHF vOTU inh-2 inactive
CC1=NOC(=O)/C1=C\c1ccc(-c2ccccc2Br)o1	none
CCCc1ccc(-c2cc(NC(=O)Cc3c(C)[nH]c4ccccc34)ccc2N(C)c2cccnc2)cc1	CCHF vOTU inh-1 39 (no result: 3CLpro inhibitor, VHR inh abs, RecA splice inh, GDH-TPI counter, FBA Mtb inh) | CCHF vOTU inh-2 inactive
Nc1cccc2cnccc12	CCHF vOTU inh-1 48 (no result: RecA splice inh) | CCHF vOTU inh-2 inactive
O=C1C(Nc2ccccc2)=C(N2CCCCC2)C(=O)c2ccccc21	RecA splice inh 46, CCHF vOTU inh-1 101 | CCHF vOTU inh-2 87
CCOC(=O)C1CCCN(C2=C(NS(=O)(=O)c3ccc(Br)cc3)C(=O)c3ccccc3C2=O)C1 (configuration not stated)	CCHF vOTU inh-1 76 | CCHF vOTU inh-2 inactive
CC(C)N(C(=O)Cn1cc(S(=O)(=O)CC(=O)NC2CCCCC2)c2ccccc21)C(C)C	none
O=C(c1ccc(Oc2ccc(C(F)(F)F)cn2)cc1)N1CCN(c2ccccc2)CC1	none
N#CC1=C(S)N(c2ccccc2)C(c2ccc(-c3ccc(Cl)c(Cl)c3)o2)NC1=O (configuration not stated)	CCHF vOTU inh-1 47 | CCHF vOTU inh-2 30
c1ccc2c(SCc3cn4ccccc4n3)nncc2c1	none
Cc1cc(C(=O)N/N=C/c2ccc(-c3cccc(Br)c3)o2)n[nH]1	none
O=C1c2ccccc2[C@@H]2C[C@@H](O)[C@H](Nc3cccc4ccccc34)CCN12	CCHF vOTU inh-1 54 (no result: 3CLpro inhibitor, VHR inh abs, RecA splice inh) | CCHF vOTU inh-2 inactive
CN(C)c1ccc(N=Cc2cccn2C)cc1	CCHF vOTU inh-1 42 | CCHF vOTU inh-2 inactive
COc1ccc(C#Cc2cnc3c(c2)C(=O)N([C@@H](C)CO)C[C@@H](C)[C@@H](CN(C)CC2CCOCC2)O3)cc1	none (no result: 3CLpro inhibitor, VHR inh abs, RecA splice inh)
CC(C)(C)NC(=O)NC(=O)COC(=O)CNS(=O)(=O)/C=C/c1ccccc1	none
CCCCc1cc(=O)oc2cc(OC(C)C(=O)NCCN3CCOCC3)c(Cl)cc12 (configuration not stated)	none
COC(=O)[C@]12C[C@H](CC(=O)NCc3cccc(C(F)(F)F)c3)C(=O)N(Cc3ccc4c(c3)OCO4)C1=C[C@H](C(C)(C)C)O[C@@H]2C	CCHF vOTU inh-1 34 (no result: 3CLpro inhibitor, VHR inh abs, RecA splice inh, GDH-TPI counter, FBA Mtb inh) | CCHF vOTU inh-2 inactive
C=CCn1c(NS(=O)(=O)c2ccccc2)c(S(=O)(=O)c2ccc(C)cc2)c2nc3ccccc3nc21	CCHF vOTU inh-1 33 | CCHF vOTU inh-2 inactive
Cc1ccc(C(=O)COc2ccc3ccc(=O)oc3c2)cc1	none
CN(C)CCCNc1cc(O)c2ncccc2c1	CCHF vOTU inh-1 92 (no result: 3CLpro inhibitor, VHR inh abs, RecA splice inh) | CCHF vOTU inh-2 94
Cc1[nH][nH]c(=O)c1C(c1c(C)[nH][nH]c1=O)c1cn(Cc2ccc(Cl)c(Cl)c2)c2ccccc12	CCHF vOTU inh-1 56 | CCHF vOTU inh-2 inactive
CCS(=O)(=O)Nc1c(C(=O)OC)[nH]c2ccccc12	none
COc1ccc(CNS(=O)(=O)CCNC(=O)c2ccc(OC)cc2)cc1	CCHF vOTU inh-1 31 (no result: 3CLpro inhibitor, VHR inh abs) | CCHF vOTU inh-2 inactive
Cc1c(OCC(=O)NC(Cc2ccc(Cl)cc2)C(=O)O)ccc2c3c(c(=O)oc12)CCC3 (configuration not stated)	none
O=C(Cn1cnc2ccccc2c1=O)NCCC(=O)Nc1ccc(F)cc1	CCHF vOTU inh-1 56 | CCHF vOTU inh-2 inactive
CCc1c(C(=O)N/N=C/c2ccsc2)csc1C	CCHF vOTU inh-1 30 | CCHF vOTU inh-2 inactive
COC(=O)c1cc2c(c3c4ccccc4n(S(=O)(=O)c4ccc(C)cc4)c13)C(=O)N(CC(C)C)C2	none (no result: 3CLpro inhibitor, VHR inh abs, RecA splice inh, GDH-TPI counter, FBA Mtb inh)
O=S(=O)(Nc1cccc(-c2nc3cccnc3s2)c1)c1ccc2c(c1)CCCC2	none
COc1ccc(-n2cc3c(-c4cccc(Br)c4)nnc(C)c3n2)cc1	none
CCCCCCCCN1C(=O)[C@H](CC(=O)N2CCN(C(=O)c3ccco3)CC2)C[C@@]2(C(=O)OC)CCCCC=C12	CCHF vOTU inh-1 30 (no result: 3CLpro inhibitor, VHR inh abs, RecA splice inh, GDH-TPI counter, FBA Mtb inh) | CCHF vOTU inh-2 inactive
CN(C)CCCNc1nc2cc(-c3cnn(Cc4ccccc4)c3)sc2c(=O)n1C	none (no result: 3CLpro inhibitor, VHR inh abs, RecA splice inh)
CN(C)N1C(N)=C(C#N)C(c2ccc(F)cc2)C2=C1CC(C)(C)CC2=O (configuration not stated)	CCHF vOTU inh-1 30 | CCHF vOTU inh-2 inactive
